Data reported in PMC9911399, “Two distinct binding modes provide the RNA-binding protein RbFox with extraordinary sequence specificity”.
Where a chain is given by its changes, count along the chain named. The full ranking holds about 16,000 sequences; the median of “ka relative to ugcaugu” is about 0.0091, and the highest 2% start at about 0.032. What follows is part of a selection rich in the highest values, with near analogues and random picks from the rest.

T1: RBFOX1 RRM (Homo sapiens, UniProt Q9NWB1 109-208)
T1 sequence: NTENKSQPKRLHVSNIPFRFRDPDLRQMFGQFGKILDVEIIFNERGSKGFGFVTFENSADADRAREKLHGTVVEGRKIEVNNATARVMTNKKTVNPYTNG

B1: AAAUGGU (DNA:RNA)
RNA: GGGAGACCGGAAUUCAGAUUGUCCAAAUGGUUUAAAUCCCGUCGUAGCCACCA
DNA 1: CAATCTGAATTCCGGTCTCCC
DNA 2: TGGTGGCTACGACGGGATT
B2: GAUCCGC (DNA:RNA)
RNA: B1 RNA with A25G, A27U, U28C, G29C, U31C
DNA 1: CAATCTGAATTCCGGTCTCCC
DNA 2: TGGTGGCTACGACGGGATT
B3: CCACACG (DNA:RNA)
RNA: B1 RNA with A25C, A26C, U28C, G29A, G30C, U31G
DNA 1: CAATCTGAATTCCGGTCTCCC
DNA 2: TGGTGGCTACGACGGGATT
B4: CUAAGCU (DNA:RNA)
RNA: B1 RNA with A25C, A26U, U28A, G30C
DNA 1: CAATCTGAATTCCGGTCTCCC
DNA 2: TGGTGGCTACGACGGGATT
B5: UUUUGUG (DNA:RNA)
RNA: B1 RNA with A25U, A26U, A27U, G30U, U31G
DNA 1: CAATCTGAATTCCGGTCTCCC
DNA 2: TGGTGGCTACGACGGGATT
B6: UUGUUGU (DNA:RNA)
RNA: B1 RNA with A25U, A26U, A27G, G29U
DNA 1: CAATCTGAATTCCGGTCTCCC
DNA 2: TGGTGGCTACGACGGGATT
B7: UUGUUUG (DNA:RNA)
RNA: B1 RNA with A25U, A26U, A27G, G29U, G30U, U31G
DNA 1: CAATCTGAATTCCGGTCTCCC
DNA 2: TGGTGGCTACGACGGGATT
B8: UUUGUUG (DNA:RNA)
RNA: GGGAGACCGGAAUUCAGAUUGUCCUUUGUUGUUAAAUCCCGUCGUAGCCACCA
DNA 1: CAATCTGAATTCCGGTCTCCC
DNA 2: TGGTGGCTACGACGGGATT
B9: UUGUCGU (DNA:RNA)
RNA: B1 RNA with A25U, A26U, A27G, G29C
DNA 1: CAATCTGAATTCCGGTCTCCC
DNA 2: TGGTGGCTACGACGGGATT
B10: UCCUUUG (DNA:RNA)
RNA: B8 RNA with U26C, U27C, G28U
DNA 1: CAATCTGAATTCCGGTCTCCC
DNA 2: TGGTGGCTACGACGGGATT
B11: UUUUUUG (DNA:RNA)
RNA: B8 RNA with G28U
DNA 1: CAATCTGAATTCCGGTCTCCC
DNA 2: TGGTGGCTACGACGGGATT
B12: UUUGUCG (DNA:RNA)
RNA: B8 RNA with U30C
DNA 1: CAATCTGAATTCCGGTCTCCC
DNA 2: TGGTGGCTACGACGGGATT
B13: UUUGUCC (DNA:RNA)
RNA: B8 RNA with U30C, G31C
DNA 1: CAATCTGAATTCCGGTCTCCC
DNA 2: TGGTGGCTACGACGGGATT
B14: UGACACA (DNA:RNA)
RNA: B1 RNA with A25U, A26G, U28C, G29A, G30C, U31A
DNA 1: CAATCTGAATTCCGGTCTCCC
DNA 2: TGGTGGCTACGACGGGATT
B15: AAUCAAU (DNA:RNA)
RNA: B1 RNA with A27U, U28C, G29A, G30A
DNA 1: CAATCTGAATTCCGGTCTCCC
DNA 2: TGGTGGCTACGACGGGATT
B16: GAAAAUG (DNA:RNA)
RNA: B1 RNA with A25G, U28A, G29A, G30U, U31G
DNA 1: CAATCTGAATTCCGGTCTCCC
DNA 2: TGGTGGCTACGACGGGATT
B17: CCUGCUU (DNA:RNA)
RNA: B8 RNA with U25C, U26C, U29C, G31U
DNA 1: CAATCTGAATTCCGGTCTCCC
DNA 2: TGGTGGCTACGACGGGATT
B18: AUGUAGU (DNA:RNA)
RNA: B1 RNA with A26U, A27G, G29A
DNA 1: CAATCTGAATTCCGGTCTCCC
DNA 2: TGGTGGCTACGACGGGATT
B19: UAUUUGU (DNA:RNA)
RNA: B1 RNA with A25U, A27U, G29U
DNA 1: CAATCTGAATTCCGGTCTCCC
DNA 2: TGGTGGCTACGACGGGATT
B20: CACGCGU (DNA:RNA)
RNA: B1 RNA with A25C, A27C, U28G, G29C
DNA 1: CAATCTGAATTCCGGTCTCCC
DNA 2: TGGTGGCTACGACGGGATT

biological target: T1, RBFOX1 RRM; assay: EMSA; HiTS-Eq, 1 nM pool, 10 min; buffer printed only for the single-RNA assays: 10 mM Tris pH 7.5, 150 mM NaCl, 3.4 mM EDTA, 0.001% NP-40, 30 C; conditions: tags: His6 N-terminal (pET28a); label: 5' 32P
Procedure, shortened: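 Relative association constants, normalised to the cognate motif, were derived by comparing read counts of each RNA species with those of the control reaction. The RNA sequenced was the free fraction, separated by 8% native PAGE after a 10 min equilibration in 50 µL of 1 nM 5′-radiolabelled RNA (7 randomized nucleotides) with increasing concentrations of purified wild-type or mutant RbFox RRM.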

First: B1
Second: B2
The binding signal of the first is lower: 0.00783 KA relative to UGCAUGU for the first, 0.0132 KA relative to UGCAUGU for the second.

First: B3
Second: B4
The binding signal of the first is lower: 0.0022 KA relative to UGCAUGU for the first, 0.00577 KA relative to UGCAUGU for the second.

First: B5
Second: B6
The binding signal of the first is higher: 0.0302 KA relative to UGCAUGU for the first, 0.0241 KA relative to UGCAUGU for the second.

First: B7
Second: B8
The binding signal of the first is higher: 0.0392 KA relative to UGCAUGU for the first, 0.0349 KA relative to UGCAUGU for the second.

First: B9
Second: B10
The binding signal of the first is higher: 0.0256 KA relative to UGCAUGU for the first, 0.0195 KA relative to UGCAUGU for the second.

First: B11
Second: B12
The binding signal of the first is higher: 0.0341 KA relative to UGCAUGU for the first, 0.0272 KA relative to UGCAUGU for the second.

First: B13
Second: B14
The binding signal of the first is higher: 0.0149 KA relative to UGCAUGU for the first, 0.00643 KA relative to UGCAUGU for the second.

First: B15
Second: B16
The binding signal of the first is lower: 0.000959 KA relative to UGCAUGU for the first, 0.00709 KA relative to UGCAUGU for the second.

First: B17
Second: B18
The binding signal of the first is higher: 0.0137 KA relative to UGCAUGU for the first, 0.00813 KA relative to UGCAUGU for the second.

Compared with B19, B20 is lower in binding signal: 0.0237 KA relative to UGCAUGU for the first, 0.00634 KA relative to UGCAUGU for the second.
